# Test results published in ChEMBL document CHEMBL4513216, “Probing the Open Global Health Chemical Diversity Library for Multistage-Active Starting Points for Next-Generation Antimalarials” (ACS Infect Dis, 2020).
# Hit rate of the full screen: of about 69,000 compounds, about 8,600 (12%) showed an effect of 50% or more. This excerpt belongs to a sample that is enriched for strong results.
# Test system: Plasmodium berghei
# Assay: Screen against P. berghei liver stage (PbLuc), transformed with Luciferase, at 10uM
# Type: functional, HepG2
# Conditions: tested at 10 uM
row,Structure (SMILES),INHIBITION [%]
1,O=C(c1cscn1)N1CCC2(CN(Cc3ccoc3)C2)C1,34.4
2,CS(=O)(=O)N1CCCC12CCCN(S(=O)(=O)c1ccc(F)c(F)c1)C2 (stereo not drawn),-0.371
3,CC(=O)c1ccc(F)cc1-c1cc(NCCO)nc2[nH]ccc12,-110
4,O[C@@H]1CCN(CC2CC2)[C@H]1Cc1ccccc1,-14.4
5,CC(NC(=O)NC1CCN(Cc2ccncc2)CC1)c1cccc(F)c1 (stereo not drawn),13
6,O=C(c1cc2ccccc2[nH]1)N1CCC(Nc2cccnn2)CC1,31.2
7,Cc1cc2nc(C(C)C)cc(N3CCC(N(C)C)C3)n2n1 (stereo not drawn),17.7
8,Cc1cc2n(n1)CC(CNCc1ccccc1-n1cccn1)CN2 (stereo not drawn),-18.605
9,CN(C)CCN1C2(CCN(Cc3nccs3)C2)c2ccccc2S1(=O)=O (stereo not drawn),80
10,CCc1ocnc1C(=O)N1CCC2(CCCN(CC(C)(C)C)C2=O)C1 (stereo not drawn),32.2
11,CCCOc1ccccc1NCC(=O)Nc1ccc(CC)cc1,15
12,CC(CO)Nc1ccc(-c2nc(Cc3ccc(F)cc3)no2)cn1 (stereo not drawn),-37.6
13,c1c2c(nn1CC1CC1)C(CNC1CCOCC1)OCC2 (stereo not drawn),15.3
14,O=S(=O)(c1ccccc1F)N1CCCC(c2nccs2)C1 (stereo not drawn),61.7
15,CCN1C[C@@H]2[C@@H](OC)CCN(S(=O)(=O)c3ccccc3)[C@@H]2C1,17.6
16,COC1(CNC(=O)c2ccoc2)CCSC1 (stereo not drawn),14.2
17,Cc1cc(C)n(CC(C)Nc2nc(-c3ccncc3)nc3c2CNC3)n1 (stereo not drawn),49.2
18,CSc1ncccc1C(=O)N1C[C@@H]2CC[C@H]1CN(c1cnccn1)C2,0.139
19,CCC(C)C(=O)N(Cc1ccccn1)C1CC1 (stereo not drawn),36.9
20,O=C1CC2(CCCC2)CC(=O)N1Cc1nccs1,28.4
21,CS(=O)(=O)N1CC[C@@H]2[C@@H]1CCN2Cc1ccc2c(c1)OCO2,7.5
22,CNc1cccc(CC2COCCN(C(=O)c3cncs3)C2)n1 (stereo not drawn),16.35

row,Structure (SMILES),INHIBITION [%]
1,Oc1cccc(CNCC2CCCO2)c1 (stereo not drawn),35.5
2,CC(=O)N1CCC(C)(c2cc(C(=O)NCC3CC3)nc(C)n2)CC1,9.075
3,CN(CC1COc2ccccc2O1)C(=O)c1ccc(-c2cn[nH]c2)nc1 (stereo not drawn),2.18
4,Cn1cccc1C(=O)N1CC2(CCN(C(=O)c3cccnc3)C2)C1,32.1
5,COc1cccc(C2c3c(n[nH]c3C)N=C3COC(=O)C32)c1OC (stereo not drawn),-7.77
6,CCn1ccc(C(=O)N2CCOC(c3nc(-c4cccs4)no3)C2)n1 (stereo not drawn),42.6
7,CNC(=O)c1csc(-c2cccnc2)n1,-17.2
8,Cc1noc(C)c1CNCc1nn(-c2ccccc2)c2c1CCC2,-0.159
9,Cc1ccc(CN2CC[C@H]3[C@H]2CCN3S(=O)(=O)C2CC2)s1,13.7
10,Cn1cc(CN(CC2(O)CNCCOC2)C2CCCCC2)cn1 (stereo not drawn),38.5
11,CC(C)c1nnsc1CN1CCc2[nH]nc(-c3ccc(F)c(F)c3)c2C1,70.4
12,Cc1nsc(C(=O)NCCc2ccc(Cl)cc2)n1,20.9
13,CCc1nccn1C1CCCN(C(=O)c2csc(C3CC3)n2)C1 (stereo not drawn),-4.16
14,NCC1Cc2cc(-c3cncc(C(=O)N4CCCCC4)n3)cc(F)c2O1 (stereo not drawn),18.3
15,Cc1cc(CN2CC[C@H]3OCC[C@@]3(C(=O)NCc3ccco3)C2)no1,-0.813
16,COc1cc(C2CC(=O)c3c(O)cc(O)cc3O2)ccc1O (stereo not drawn),-17.1
17,Cc1ccc(CN(CCN(C)C)C(=O)Nc2ccc(C)c(C#N)c2)s1,60
18,O=C(N[C@@H]1CN(Cc2ccoc2)[C@@H]2CCCO[C@@H]21)C1CC1,11.2
19,Cc1cnc2c(c1NCc1cccnc1)c(=O)n(C)c(=O)n2C,71.8
20,O=C1Nc2ccccc2NC12CCN(c1cccc(C(F)(F)F)n1)CC2,76
21,Cc1nnc(CN2CCCC(c3noc(C4CC4)n3)C2)o1 (stereo not drawn),-36.3
22,CCN(CC(O)c1ccc(C)cc1)C(=O)NC(C)C (stereo not drawn),17.8

row,Structure (SMILES),INHIBITION [%]
1,O=C1NCC2(CCCN(C(=O)c3ccc4c(c3)CCCO4)CC2)O1 (stereo not drawn),38.3
2,CC(O)(CCc1ccccc1)CNC(=O)c1ccsc1 (stereo not drawn),50.2
3,CC(=O)N1CCC2(CC1)c1ncc(-c3ccc(F)cc3)n1CCN2C,39.4
4,Cc1ccc(CN2CC[C@H](c3nc4cccc(C(N)=O)c4[nH]3)C2)cc1,59.2
5,CN1CC2(CCN(Cc3cc(Cl)ccc3OCC(=O)O)CC2)OC1=O,33.3
6,O=S(=O)(N1CCCC1)N1CCc2sccc2C1,82.4
7,Cc1ccc(NC(=O)NCC2(N3CCOCC3)CCSC2)c(C)c1 (stereo not drawn),74.2
8,N#Cc1ccnc(N2CCC(NCCN3CCCC3)CC2)c1,57.3
9,Cc1nc(CNCc2c(C(C)C)nn(C)c2N2CCOCC2)cs1,49.6
10,CCOc1c(Br)cc(CNC(C)c2nnc3n2CCC3)cc1OC (stereo not drawn),50.8
11,COC(=O)NCC(=O)N(C)Cc1csc(-c2cccs2)n1,49.2
12,Cc1cc(CN(C)Cc2csc(-c3ccc(C(C)C)cc3)n2)no1,83.4
13,CN(C)C(=O)N[C@@H]1CN(C2CCOCC2)[C@@H]2CCCO[C@@H]21,20.1
14,CS(=O)(=O)NCCN1CCSCC1c1ccc(Cl)cc1 (stereo not drawn),-3.39
15,COc1cc(N2CCO[C@H]3[C@@H](Oc4cccnc4)CC[C@@H]32)ncn1,23.5
16,O=C(c1ccc[nH]1)N1CCc2ncc(Cn3cccn3)n2CC1,25.6
17,Cc1nn(C)cc1C(C)Nc1ncnc2sccc12 (stereo not drawn),27.5
18,CCn1cc(NS(=O)(=O)c2ccc(Br)s2)c(C(=O)NCC(C)C)n1,-0.217
19,Cn1cc(NS(=O)(=O)c2ccc(C(F)(F)F)cc2)ccc1=O,60.5
20,COc1cccc(OCC(=O)N2CCOc3ccncc32)c1,-28.9
21,c1cnc(N2CC[C@@H]3CN(Cc4ccncc4)CCO[C@@H]3C2)nc1,-33
22,COc1ncccc1CN1CCn2c(Cn3cncn3)cnc2C1,7.96

row,Structure (SMILES),INHIBITION [%]
1,NS(=O)(=O)c1cc(C(=O)N2CCCC(n3ccnc3)C2)cs1 (stereo not drawn),29.4
2,Cc1[nH]c(=O)[nH]c(=O)c1CN1CCCC(CCc2c(F)cccc2F)C1 (stereo not drawn),6.8
3,COCCC(=O)N1CCCC2(CCN(c3ccccc3)C2=O)C1 (stereo not drawn),-3.58
4,CCc1cc(NC(=O)C2CCCN(C(=O)c3ccncc3)C2)[nH]n1 (stereo not drawn),8.86
5,COc1ccc(C)cc1CCNS(C)(=O)=O,-18
6,Cc1nc(CN2CCCN(Cc3nc4ccccc4o3)CC2)no1,-24.7
7,CC1CCN(CC(=O)N(C)CCc2noc(C3CC3)n2)C1=O (stereo not drawn),-22.1
8,Cn1cc(-c2nc(CN3CCN(c4nccs4)CC3)cs2)cn1,42.7
9,NCCC(=O)NCC1(O)CCCN(c2ccnc3cccnc23)C1 (stereo not drawn),29.4
10,c1cncc(N2CCO[C@H]3CN(CC4CCOC4)C[C@H]32)c1 (stereo partly drawn),62
11,CN(C)C(=O)N1Cc2ccccc2C2(CCNCC2)C1,12.4
12,CC(C)(C)c1nnc(CNc2cc(F)ccc2OCC2CCCO2)o1 (stereo not drawn),35.5
13,Fc1ccc(CN2C[C@@H](OCc3ccccn3)[C@H]3COC[C@H]32)cc1,43.9
14,O=C(O)CCn1nc(C(F)(F)F)c(Cl)c1C1CC1,31.7
15,Cc1nc(CCCNC(=O)c2c(F)cc(F)cc2F)n[nH]1,33.7
16,Cc1nc2c(c(=O)[nH]1)CCN(C(=O)c1[nH]nc3c1CC(C)CC3)C2 (stereo not drawn),15.2
17,Cc1cc(NC2CCN(c3ccccc3)C2)n2ncnc2n1 (stereo not drawn),4.94
18,CCN(CC1CC1)C(=O)NCc1nnc2n1CCC2,45.3
19,O=C(c1ccoc1)N1CCC(NCc2cccnc2)CC1,10.2
20,CC1=NN(CC(=O)N2CC[C@@H]3[C@@H](CCC(=O)N3CC(C)C)C2)CC1,56.7
21,O=C(C1SCCc2sccc21)N1CCCCC1 (stereo not drawn),62
22,COc1cccc(CCC(=O)N2CCN(Cc3noc(C)n3)CC2)c1,-30.7

row,Structure (SMILES),INHIBITION [%]
1,c1csc(N2CCN(Cc3cc4n(n3)CCNC4)CC2)n1,-90.8
2,Cc1c(C)n(Cc2ccncc2)c2nc3c(c(N)c12)CCCCC3,70.3
3,Cc1ccc(CC(=O)N2CCCC(c3n[nH]c4nccnc34)C2)cc1 (stereo not drawn),44.8
4,Cc1cc(NCCNc2ccc(C#N)cn2)nc(C)n1,-14.1
5,CN(C)C(=O)Cn1cc(C(=O)NCCc2cccc(Cl)c2Cl)nn1,-8.4
6,CC(C)CCC(=O)NCC(=O)N1CCCCCC1c1ccco1 (stereo not drawn),19.3
7,CC(C)c1cc(N(C)Cc2noc(C3CCCC3)n2)n2nccc2n1,46.4
8,CCc1cnccc1C(=O)Nc1ccc(C(N)=O)nc1,25.1
9,COC(=O)CCC(=O)N1CCc2nc(C(=O)N(C)C)sc2CC1,79.2
10,O=C(C1CCOCC1)N1CCO[C@H]2[C@H](Oc3cccnc3)CC[C@@H]21,10
11,CN(Cc1ccsc1)C(=O)CS(=O)(=O)Cc1ccc(Cl)c(Cl)c1,9.32
12,C[C@H]1C[C@@H]2CCN(Cc3ccco3)C[C@H]2O1,46.2
13,Cc1ccc(CC(=O)N2CCOC(c3ncc(CN(C)C)[nH]3)C2)s1 (stereo not drawn),7.19
14,Cn1nc(C2CN(C(=O)c3cccnc3)C2)c2nccnc21,32.8
15,Cc1cnn(CC2CN(Cc3nc(-c4ccsc4)no3)CCO2)c1 (stereo not drawn),49.75
16,Cc1csc2cc(C(=O)NC3CCCC3)cnc12,-76.5
17,O=C(N[C@@H]1CN(Cc2ccoc2)C[C@@H]2CCCO[C@@H]21)C1CCC1,72
18,CCNc1ncc(CN(CCN(C)C)Cc2ccc(C)s2)cn1,35
19,CC(=O)N1CCN(C2CCc3ccccc32)CC1 (stereo not drawn),64.7
20,CCCNC(=O)[C@@H]1CCCN1[C@@H](C(=O)NC)C1CC1,-20.8
